Results reported in PubChem BioAssay AID1159580 (chemical genetic matrix, 2015).
Values joined by “and” are separate entries in the source; they are usually repeats but may differ in a detail not shown here. Equal values may be shown once. Screen size: about 5,500 compounds; about 2,000 (36%) were called active. About 18% were inconclusive and are not listed. Cut-off read from the data, not from the text of the source: active = normalized growth mostly below about 0.91 (no sharp cut-off); inconclusive = no clear call, values can overlap the other calls; inactive = mostly above about 0.92. This is one part of the list.

Assay: chemical genetic growth profiling, strain panel (AID 1159580);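 note: tested at 20 µM; growth read once vehicle control cultures reached saturation at 30 °C; 1 = growth at the plate median or of vehicle wells; lower values mean less growth of the strain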
Settings: growth OD

Measured: normalized growth

NNCc1cccc(O)c1
inactive: S. cerevisiae deletion strains, locus YAL013W, strain DEP1, stronger effect = lower value 0.994 | S. cerevisiae deletion strains, locus YAL040C, strain CLN3, stronger effect = lower value 1.08 | S. cerevisiae deletion strains, locus YBR021W, strain FUR4, stronger effect = lower value 1.07 | S. cerevisiae deletion strains, locus YBR229C, strain ROT2, stronger effect = lower value 1 | S. cerevisiae deletion strains, locus YCL029C, strain bik1, stronger effect = lower value 0.988 | S. cerevisiae deletion strains, locus YCL061C, strain MRC1 (second series), stronger effect = lower value 0.984 | S. cerevisiae deletion strains, locus YDL035C, strain GPR1, stronger effect = lower value 0.969 | S. cerevisiae deletion strains, locus YDL074C, strain BRE1, stronger effect = lower value 0.98 | S. cerevisiae deletion strains, locus YDL101C, strain DUN1, stronger effect = lower value 0.994 | S. cerevisiae deletion strains, locus YDL134C, strain PPH21, stronger effect = lower value 0.994 | S. cerevisiae deletion strains, locus YDL192W, strain arf1, stronger effect = lower value 1 | S. cerevisiae deletion strains, locus YDR101C, strain arx1, stronger effect = lower value 0.989 | S. cerevisiae deletion strains, locus YDR150W, strain NUM1, stronger effect = lower value 0.987 and 0.976 | S. cerevisiae deletion strains, locus YDR162C, strain NBP2, stronger effect = lower value 0.987 | S. cerevisiae deletion strains, locus YDR318W, strain mcm21, stronger effect = lower value 1 | S. cerevisiae deletion strains, locus YDR363W, strain ESC2, stronger effect = lower value 1.01 | S. cerevisiae deletion strains, locus YDR388W, stronger effect = lower value 1.01 | S. cerevisiae deletion strains, locus YDR502C, strain sam2, stronger effect = lower value 0.996 | S. cerevisiae deletion strains, locus YEL061C, strain CIN8, stronger effect = lower value 1 | S. cerevisiae deletion strains, locus YER002W, strain NOP16, stronger effect = lower value 0.995 | S. cerevisiae deletion strains, locus YER110C, stronger effect = lower value 0.968 | S. cerevisiae deletion strains, locus YER155C, strain BEM2, stronger effect = lower value 1 | S. cerevisiae deletion strains, locus YER167W, strain BCK2, stronger effect = lower value 0.99 | S. cerevisiae deletion strains, locus YGL078C, strain dbp3, stronger effect = lower value 0.99 | S. cerevisiae deletion strains, locus YGL086W, strain mad1, stronger effect = lower value 0.984 | S. cerevisiae deletion strains, locus YGL248W, strain PDE1, stronger effect = lower value 0.996 | S. cerevisiae deletion strains, locus YGR078C, strain PAC10, stronger effect = lower value 1 | S. cerevisiae deletion strains, locus YGR135W, strain pre9, stronger effect = lower value 1.02 | S. cerevisiae deletion strains, locus YGR229C, strain SMI1, stronger effect = lower value 1.01 | S. cerevisiae deletion strains, locus YGR252W, strain gcn5, stronger effect = lower value 0.992 | S. cerevisiae deletion strains, locus YHR030C, strain SLT2, stronger effect = lower value 0.994 | S. cerevisiae deletion strains, locus YHR079C, strain IRE1 (second series), stronger effect = lower value 0.987 | S. cerevisiae deletion strains, locus YHR094C, strain hxt1, stronger effect = lower value 0.99 | S. cerevisiae deletion strains, locus YHR129C, strain ARP1, stronger effect = lower value 0.993 | S. cerevisiae deletion strains, locus YHR200W, strain rpn10, stronger effect = lower value 0.986 | S. cerevisiae deletion strains, locus YIL066C, strain RNR3, stronger effect = lower value 0.99 | S. cerevisiae deletion strains, locus YIL073C, strain SPO22, stronger effect = lower value 0.92 | S. cerevisiae deletion strains, locus YIL125W, strain kgd1, stronger effect = lower value 0.971 | S. cerevisiae deletion strains, locus YIR030C, strain dcg1, stronger effect = lower value 0.989 | S. cerevisiae deletion strains, locus YJL095W, strain BCK1, stronger effect = lower value 1.01 | S. cerevisiae deletion strains, locus YJL134W, strain LCB3, stronger effect = lower value 0.987 | S. cerevisiae deletion strains, locus YJL168C, strain set2, stronger effect = lower value 0.981 | S. cerevisiae deletion strains, locus YJL187C, strain SWE1 (second series), stronger effect = lower value 0.991 | S. cerevisiae deletion strains, locus YJR043C, strain POL32, stronger effect = lower value 0.974 | S. cerevisiae deletion strains, locus YJR075W, strain HOC1, stronger effect = lower value 0.99 | S. cerevisiae deletion strains, locus YKL009W, strain mrt4, stronger effect = lower value 0.966 | S. cerevisiae deletion strains, locus YKL068W, stronger effect = lower value 0.98 | S. cerevisiae deletion strains, locus YKL085W, strain MDH1 (second series), stronger effect = lower value 0.991 | S. cerevisiae deletion strains, locus YKL085W, strain MDH1, stronger effect = lower value 0.991 | S. cerevisiae deletion strains, locus YKL190W, strain CNB1, stronger effect = lower value 1 | S. cerevisiae deletion strains, locus YKR001C, strain vps1, stronger effect = lower value 1 | S. cerevisiae deletion strains, locus YLR039C, strain RIC1, stronger effect = lower value 0.928 | S. cerevisiae deletion strains, locus YLR058C, strain SHM2, stronger effect = lower value 0.994 | S. cerevisiae deletion strains, locus YLR102C, strain apc9, stronger effect = lower value 0.982 | S. cerevisiae deletion strains, locus YLR262C, strain YPT6, stronger effect = lower value 0.892 | S. cerevisiae deletion strains, locus YLR268W, strain sec22, stronger effect = lower value 1.01 | S. cerevisiae deletion strains, locus YLR330W, strain CHS5, stronger effect = lower value 0.987 | S. cerevisiae deletion strains, locus YLR342W, strain FKS1 (second series), stronger effect = lower value 0.965 | S. cerevisiae deletion strains, locus YLR371W, strain rom2, stronger effect = lower value 0.967 | S. cerevisiae deletion strains, locus YLR418C, strain cdc73, stronger effect = lower value 1.03 | S. cerevisiae deletion strains, locus YML016C, strain PPZ1, stronger effect = lower value 0.993 | S. cerevisiae deletion strains, locus YML032C, strain rad52, stronger effect = lower value 0.974 | S. cerevisiae deletion strains, locus YML124C, strain tub3, stronger effect = lower value 0.999 | S. cerevisiae deletion strains, locus YMR078C, strain ctf18, stronger effect = lower value 1 | S. cerevisiae deletion strains, locus YMR223W, strain ubp8, stronger effect = lower value 0.988 | S. cerevisiae deletion strains, locus YMR263W, strain SAP30, stronger effect = lower value 1 | S. cerevisiae deletion strains, locus YMR307W, strain GAS1, stronger effect = lower value 1.01 | S. cerevisiae deletion strains, locus YNL067W, strain RPL9B, stronger effect = lower value 0.994 | S. cerevisiae deletion strains, locus YNL128W, strain TEP1, stronger effect = lower value 1.01 and 0.986 | S. cerevisiae deletion strains, locus YNL153C, strain GIM3, stronger effect = lower value 1.02 and 1.01 | S. cerevisiae deletion strains, locus YNL175C, strain NOP13, stronger effect = lower value 0.994 | S. cerevisiae deletion strains, locus YNL197C, strain WHI3, stronger effect = lower value 1.01 | S. cerevisiae deletion strains, locus YNL224C, strain SQS1, stronger effect = lower value 0.987 | S. cerevisiae deletion strains, locus YNL233W, strain BNI4, stronger effect = lower value 1.01 | S. cerevisiae deletion strains, locus YNL250W, strain rad50, stronger effect = lower value 0.969 | S. cerevisiae deletion strains, locus YNL271C, strain bni1, stronger effect = lower value 0.98 | S. cerevisiae deletion strains, locus YNL298W, strain CLA4, stronger effect = lower value 1 | S. cerevisiae deletion strains, locus YNL307C, strain MCK1, stronger effect = lower value 0.997 | S. cerevisiae deletion strains, locus YNL322C, strain KRE1, stronger effect = lower value 0.991 and 0.996 | S. cerevisiae deletion strains, locus YNR052C, strain pop2, stronger effect = lower value 0.981 | S. cerevisiae deletion strains, locus YOL006C, strain TOP1, stronger effect = lower value 0.996 | S. cerevisiae deletion strains, locus YOL012C, strain htz1 0.847 | S. cerevisiae deletion strains, locus YOL147C, strain pex11, stronger effect = lower value 1 | S. cerevisiae deletion strains, locus YOR061W, strain CKA2, stronger effect = lower value 0.993 | S. cerevisiae deletion strains, locus YOR069W, strain VPS5, stronger effect = lower value 1 | S. cerevisiae deletion strains, locus YOR083W, strain WHI5 (second series), stronger effect = lower value 0.953 | S. cerevisiae deletion strains, locus YOR136W, strain idh2, stronger effect = lower value 0.994 | S. cerevisiae deletion strains, locus YOR144C, strain elg1, stronger effect = lower value 0.994 | S. cerevisiae deletion strains, locus YOR184W, strain ser1, stronger effect = lower value 0.974 | S. cerevisiae deletion strains, locus YOR316C, strain cot1, stronger effect = lower value 0.994 | S. cerevisiae deletion strains, locus YPL055C, strain LGE1, stronger effect = lower value 1 | S. cerevisiae deletion strains, locus YPL241C, strain CIN2, stronger effect = lower value 0.967 | S. cerevisiae deletion strains, locus YPR119W, strain clb2, stronger effect = lower value 0.998 | S. cerevisiae deletion strains, locus YPR141C, strain kar3, stronger effect = lower value 0.998 | S. cerevisiae deletion strains, locus YPR163C, strain tif3, stronger effect = lower value 1 | S. cerevisiae deletion strains, locus YPR167C, strain met16, stronger effect = lower value 0.999 | S. cerevisiae deletion strains, strain wtn01, stronger effect = lower value 0.994 | S. cerevisiae strains, strain wild type, stronger effect = lower value 0.994
